Bioassay records from PubChem.
TDP1 cell noCPT – qHTS for Inhibitors of human tyrosyl-DNA phosphodiesterase 1 (TDP1): qHTS in cells in absence of CPT. DT40 Tdp1-/- hTDP1 cells, no CPT, ATP luminescence, 48 h. Potency, µM (highest dose often 46.2 µM), inactives show at the highest dose activity change, negative = growth inhibition, actives largely listed as inhibitors. hit rate 15% among 420,000; also: nearly all actives have a fitted effect of over 55% in size
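Compound effects on proliferation are scored in DT40 Tdp1-/-;hTDP1 cells in the absence of CPT. ATP levels (CellTiter-Glo luminescence) are recorded after a ≥48 hr, 37 °C incubation.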
TDP1 inh – TDP1 (human) enzyme inhibition. Q9NUW8. recombinant TDP1, AlphaScreen DNA substrate cleavage. Potency, µM (series often up to 130 µM), for the others: at the top dose activity change, negative = inhibition, most hits filed as inhibitors. hit rate 0.28% among 350,000. AID 485290; also: nearly all actives have a fitted effect of over 40% in size
Target sequence (Q9NUW8 whole entry, looked up): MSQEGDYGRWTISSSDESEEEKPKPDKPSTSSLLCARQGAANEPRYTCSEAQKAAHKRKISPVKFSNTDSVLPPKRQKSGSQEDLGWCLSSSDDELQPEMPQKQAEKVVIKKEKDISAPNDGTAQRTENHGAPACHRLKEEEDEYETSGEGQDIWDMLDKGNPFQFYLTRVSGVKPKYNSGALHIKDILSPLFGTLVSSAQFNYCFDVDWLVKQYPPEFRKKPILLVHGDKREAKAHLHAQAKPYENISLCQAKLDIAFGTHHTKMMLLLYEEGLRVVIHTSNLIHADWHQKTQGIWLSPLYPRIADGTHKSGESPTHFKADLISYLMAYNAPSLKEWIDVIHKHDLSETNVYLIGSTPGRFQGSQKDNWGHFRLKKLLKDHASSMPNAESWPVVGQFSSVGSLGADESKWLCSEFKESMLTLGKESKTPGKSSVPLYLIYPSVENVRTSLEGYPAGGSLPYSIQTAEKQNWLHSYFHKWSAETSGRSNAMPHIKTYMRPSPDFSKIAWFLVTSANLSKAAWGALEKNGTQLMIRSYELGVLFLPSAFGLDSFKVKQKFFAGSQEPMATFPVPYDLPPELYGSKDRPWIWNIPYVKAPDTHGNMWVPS
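Recombinant E. coli-expressed Tdp1 (1 nM) preincubated with compound 15 min at RT, then 5'-biotin/3'-phosphotyrosine-FITC DNA substrate (15 nM) added for 5 min. AlphaScreen beads (10 ug/ml) added, 10 min RT; tyrosine-FITC cleavage read as signal loss.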
VP16 counter – inhibits Gal4-VP16 luciferase reporter, ROR gamma counter-screen; Drosophila S2 Gal4-VP16 UAS-luciferase, luminescence, 20 h; Potency, µM (series often up to 53.6 µM), for the others: at the top dose activity, negative = inhibition, actives largely listed as inhibitors; hit rate 3.5% among 310,000;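 also: Gal4-VP16 expression switched on by copper sulfate through the metallothionein promoter; nearly all actives have a fitted effect of over 50% in size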
RORgamma inh – inhibitors of mouse ROR gamma transcriptional activity. Potency, µM (top dose mostly 53.6 µM), for the others: at the top dose activity change, negative = inhibition, most hits filed as inhibitors. hit rate 5.4% among 310,000. Drosophila S2 Gal4-RORgamma UAS-luciferase reporter, 20 h. P51450; also: nearly all actives have a fitted effect of over 60% in size
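Schneider cells (Drosophila), stable Gal4 DBD–ROR gamma + UAS-luc; 1 hr cmpd preincubation; Cu2+ induction 700 uM final; 20 hr ambient; luminescence.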
TDP1 cell CPT – growth inhibition of DT40 Tdp1-/-;hTDP1 cells with camptothecin (screen for TDP1 inhibitors); AID 686979; Potency, µM (doses to about 46.2 µM), inactives show top-dose activity change, negative = growth inhibition, hits mostly inhibitors; chicken DT40 Tdp1-/-;hTDP1 cells + 20 nM CPT, ATP luminescence, 48 h; hit rate 12% among 420,000; also: nearly all actives have a fitted effect of over 55% in size
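Chicken DT40 Tdp1-/- cells stably complemented with human TDP1 were seeded at 400 cells/well in medium containing 20 nM camptothecin, exposed to pin-transferred compounds, and grown at 37 °C for at least 48 hr. Viability was read as ATP luminescence.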
* marks the source's active call; other numbers are inactive results; ? = inconclusive; nt = no result given; [ ] = another dose, or the depositor's remark. Compounds with a hit are over-represented: about 19% of the library has one in this group of screens. Calls follow the shape of the dose curve; as a rule, active = well fitted curve in the direction sought with a large enough effect; inconclusive = small, poorly fitted or top-dose-only effect, or another doubt; inactive = no such curve, though single readings can be large; an effect the other way counts as inactive or inconclusive. % is scaled to controls: 0 for no effect and ±100 for the full control effect; potency is read from the fitted curve at half-maximal effect.

SMILES	TDP1 cell noCPT	TDP1 inh	VP16 counter	RORgamma inh	TDP1 cell CPT
CCc1ccc2c(c1)C(c1ccc([N+](=O)[O-])cc1)=NNC(c1ccc(Br)cc1)=N2	?	6.8%	6.9%	?	13µM*
CC(C)C(=O)Nc1ccc(S(=O)(=O)N2CCC(c3nc4ccccc4[nH]3)CC2)cc1	20.6µM*	1.4%	nt	nt	?
CCOc1ccc(NC(=O)CN(C)c2nnnn2-c2ccccc2)cc1OCC	-1.7%	1.0%	11.7%	6.1%	-1.2%
O=c1c2ccccc2nc2n1C(CSc1ccc(F)cc1)CS2 (configuration not stated)	2.6%	0.6%	5.7%	-4.4%	0.9%
O=C(O)CSc1nnc(-c2ccc(O)cc2)o1	nt	4.5%	nt	nt	nt
O=C(Nc1ccc2nc(SCC(=O)N3CCCC3)sc2c1)c1cccc(Br)c1	16.4µM*	1.6%	nt	nt	?
O=C(O)CCn1ccc2cc(S(=O)(=O)N3CCCCCC3)ccc21	13.8%	0.4%	0.0%	-0.2%	-10.3%
O=C(c1ccccc1)N1CCN(CCc2ccccn2)CC1	-20.9%	-6.8%	-12.1%	20.5%	-7.4%
CSCCC(NC(=O)COc1ccccc1)C(=O)N(C)CC(=O)Nc1ccc(Cl)cc1 (configuration not stated)	?	3.6%	nt	nt	?
CSc1ccc(C(=O)C2CCCN(C(=O)c3cc(C)n(C)n3)C2)cc1 (configuration not stated)	?	4.5%	4.6%	5.0%	?
O=C(O)c1ccc(-n2cccc2/C=C2/NC(=O)N(c3ccccc3)C2=O)cc1	-2.8%	nt	6.8%	11.6%	2.9%
Cc1ccnc(NC(=O)c2cccc(NC(=O)c3ccc(Cl)c(Cl)c3)c2)c1	-29.2%	nt	nt	nt	?
COC(=O)[C@H](CC(C)C)NC(=O)Cn1cnc2c(SC)nc(N)nc21	-9.9%	1.6%	nt	nt	22.5%
CC(=O)N(CCS(=O)(=O)c1ccc(Cl)cc1)Cc1cccs1	-22.2%	0.0%	4.6%	18.0%	-3.6%
O=C1CCC(=O)N1c1ccccc1-c1ccccc1	5.1%	-1.0%	-6.2%	?	-4.1%
Cc1ccc(/C=C/c2nc3sc(C(=O)O)c(C)c3c(=O)[nH]2)cc1[N+](=O)[O-]	4.5%	11.2µM*	-1.8%	8.5%	-2.6%
Cc1ccccc1C(=O)c1cccn1CC(=O)NCCN1CCN(c2cccc(C)c2C)CC1	8.2µM*	4.5%	?	?	16.4µM*
O=C1C(=O)N(CCS(=O)(=O)c2ccccc2)c2ccc(F)cc21	?	5.0%	14.1%	6.6%	20.6µM*
COc1ccc(O)c(/C=N/N=C2/C(=O)Nc3ccccc32)c1	?	0.0%	-10.8%	-17.1%	?
Cc1cccc(N2CCN(C(=O)c3ccc4c(c3)c(C)c(C)n4C)CC2)c1C	?	5.3%	nt	nt	-20.4%
COc1ccccc1-c1cc(NC=O)c2ncc(-c3cccc(C(F)(F)F)c3)n2c1	18.4µM*	nt	nt	nt	?
COc1ccc(CCNC(=O)C2CCCN(S(=O)(=O)c3cc(C)ccc3OC)C2)cc1OC (configuration not stated)	?	0.4%	5.5%	11.9%	?
O=C(NCC(c1ccco1)N1CCc2ccccc21)c1ccccc1 (configuration not stated)	?	4.4%[0.505 µM]	nt	nt	?
Nc1c(C(=O)Nc2ccc3c(c2)OCCO3)nnn1Cc1ccc(Cl)cc1	-21.8%	3.3%	nt	nt	-16.7%
CC(=O)Nc1ccc(NC(=S)NC(=O)/C=C/c2ccco2)cc1	?	nt	17.4%	20.0%	?
SMILES	TDP1 cell noCPT	TDP1 inh	VP16 counter	RORgamma inh	TDP1 cell CPT
O=C(Nc1ncc([N+](=O)[O-])s1)c1cccc([N+](=O)[O-])c1	20.6µM*	5.0%	?	-29.1%	9.2µM*
CC1CCN(c2nc(/C=C/c3ccccc3)nc3ccccc23)CC1	?	-0.6%	?	15.8µM*	-3.1%
O=[N+]([O-])c1ccc(-c2nc(Cl)c3c(n2)CCCC3)o1	16.4µM*	nt	nt	nt	9.2µM*
C#CCOCCOCCOCCNc1nc(N2CCN(C(=O)CCCCCCCCCCNC(=O)[C@@H](CCSC)n3cc(CCO)nn3)CC2)nc(N2CCN(C(=O)CCCCCCCCCCNC(=O)[C@H](CCSC)n3cc(CCO)nn3)CC2)n1	?	-3.1%	nt	nt	6.51µM*
COc1ccc(N2CCN(Cc3cc(=O)oc4cc5c(cc34)CCCC5)CC2)cc1	13µM*	1.0%	-3.1%	?	20.6µM*
CC(NC(=O)c1ccc2c(c1)OCCO2)C(=O)O (configuration not stated)	-1.0%	1.9%	4.4%	5.3%	4.7%
COc1ccc(N(CC(=O)Nc2ccc3c(c2)OCCO3)S(=O)(=O)c2c(C)noc2C)cc1	?	4.1%	-4.9%	18.9%	?
CCCOc1ccc(F)cc1-c1cc(C(=O)NCc2cc(OC)cc(OC)c2)[nH]n1	?	nt	nt	nt	18.4µM*
Cc1cccc(NC(=S)N(CCN2CCOCC2)Cc2cc3cc4c(cc3[nH]c2=O)OCCO4)c1	16.4µM*	7.3%	-9.1%	43.5%	?
CCn1c(CN2CCC(C)CC2)nc2cc(NC(=O)COc3ccc(Cl)c(C)c3)ccc21	5.17µM*	4.7%	nt	nt	6.51µM*
O=C(NC(=S)Nc1ccc(N2CCCC2)cc1)c1ccccc1[N+](=O)[O-]	-28.9%	11.2%	5.01µM*	3.98µM*	-8.6%
COc1ccc(-c2cc(C(F)(F)F)nc(SCC(=O)Nc3cc(C)on3)n2)cc1	?	4.4%	1.3%	-22.7%	?
COc1ccccc1C(c1nnnn1C(C)C)N1CCN(C(=O)c2ccco2)CC1 (configuration not stated)	-10.1%	10.1%	-6.0%	38.1%	-14.3%
CCN(CC)CCNC(=O)c1ccc2c(c1)sc1nc(-c3ccc(F)cc3)cn12	3.26µM*	5.2%	nt	nt	5.8µM*
Cc1ccc(-n2c(C)cc(C(=S)N3CCOCC3)c2C)cc1C	14.6µM*	4.8%	-28.0%	14.1µM*	23.1µM*
